Test in all cases: DAPPL (digital affinity profiling via proximity ligation, sequencing); 10 mM Tris-HCl pH 7.5, 50 mM NaCl, 1 mM DTT, 4% glycerol, room temperature, 30 min; GST-TFs on glutathione beads, 16-mer random dsDNA library, 0.1% formaldehyde crosslink after washing; high values mean tight binding
What all share (conditions): protein: recombinant; tags: N-terminal GST; dsDNA, one strand shown

One assay addresses T1, FLI1 (Homo sapiens, UniProt Q01543 1-452).
T1 sequence: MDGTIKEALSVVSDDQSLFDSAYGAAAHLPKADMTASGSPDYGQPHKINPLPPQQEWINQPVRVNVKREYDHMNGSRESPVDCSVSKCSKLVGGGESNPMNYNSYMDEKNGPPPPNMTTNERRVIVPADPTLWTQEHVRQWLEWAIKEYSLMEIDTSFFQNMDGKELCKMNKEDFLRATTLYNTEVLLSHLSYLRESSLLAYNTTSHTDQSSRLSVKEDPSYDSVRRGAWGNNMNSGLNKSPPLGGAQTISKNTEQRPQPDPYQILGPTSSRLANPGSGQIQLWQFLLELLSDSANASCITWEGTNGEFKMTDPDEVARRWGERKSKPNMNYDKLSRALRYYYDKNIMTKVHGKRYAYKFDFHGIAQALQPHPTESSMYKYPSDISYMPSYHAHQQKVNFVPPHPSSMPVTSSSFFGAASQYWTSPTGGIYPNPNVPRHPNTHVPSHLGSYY
The essentials: (§1)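 Human transcription factors fused to GST were expressed in yeast, captured on glutathione beads, given DNA barcodes and pooled with a GST-only negative control. Pools were incubated with 200 nmole of a 16-mer random double-stranded DNA library in Tris/NaCl/DTT/glycerol buffer at room temperature for 30 min. They were then washed, crosslinked with 0.1% formaldehyde, proximity-ligated (BsaI/T4 ligase, 1 h, 37 °C), PCR-amplified and sequenced on an Illumina NextSeq500. Binding signal is each 6-mer's read frequency for a factor divided by its frequency for the GST control.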

Another assay deals with T2, ELK1 (Homo sapiens, UniProt P19419 1-428).
T2 sequence: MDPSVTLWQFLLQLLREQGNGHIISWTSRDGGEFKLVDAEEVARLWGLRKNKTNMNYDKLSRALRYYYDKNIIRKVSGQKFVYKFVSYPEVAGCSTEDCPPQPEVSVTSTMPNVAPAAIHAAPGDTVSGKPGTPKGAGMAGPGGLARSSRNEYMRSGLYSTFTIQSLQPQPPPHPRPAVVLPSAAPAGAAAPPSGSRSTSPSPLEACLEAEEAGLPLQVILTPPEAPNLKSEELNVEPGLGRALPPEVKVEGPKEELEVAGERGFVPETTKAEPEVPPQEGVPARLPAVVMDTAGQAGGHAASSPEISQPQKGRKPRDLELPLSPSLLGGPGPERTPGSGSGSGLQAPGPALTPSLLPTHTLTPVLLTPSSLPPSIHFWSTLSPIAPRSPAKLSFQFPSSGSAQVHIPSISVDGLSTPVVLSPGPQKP
The essentials:
as §1

Another assay addresses T3, GABPA (Homo sapiens, UniProt Q06546 1-454).
T3 sequence: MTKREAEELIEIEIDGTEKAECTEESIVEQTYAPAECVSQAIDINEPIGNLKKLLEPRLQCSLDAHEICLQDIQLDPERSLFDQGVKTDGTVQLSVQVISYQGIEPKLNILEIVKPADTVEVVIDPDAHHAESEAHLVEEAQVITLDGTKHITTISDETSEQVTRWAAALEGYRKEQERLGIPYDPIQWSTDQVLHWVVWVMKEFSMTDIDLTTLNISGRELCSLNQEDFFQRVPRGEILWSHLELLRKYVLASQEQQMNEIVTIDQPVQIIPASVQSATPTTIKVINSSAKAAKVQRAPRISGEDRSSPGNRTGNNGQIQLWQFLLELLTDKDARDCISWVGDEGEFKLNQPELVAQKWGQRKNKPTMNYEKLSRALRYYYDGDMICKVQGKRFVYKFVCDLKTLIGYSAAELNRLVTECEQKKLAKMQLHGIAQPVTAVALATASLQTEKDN
The essentials:
as §1

The target of the next assay is T4, ERG (Homo sapiens, UniProt P11308 1-479).
T4 sequence: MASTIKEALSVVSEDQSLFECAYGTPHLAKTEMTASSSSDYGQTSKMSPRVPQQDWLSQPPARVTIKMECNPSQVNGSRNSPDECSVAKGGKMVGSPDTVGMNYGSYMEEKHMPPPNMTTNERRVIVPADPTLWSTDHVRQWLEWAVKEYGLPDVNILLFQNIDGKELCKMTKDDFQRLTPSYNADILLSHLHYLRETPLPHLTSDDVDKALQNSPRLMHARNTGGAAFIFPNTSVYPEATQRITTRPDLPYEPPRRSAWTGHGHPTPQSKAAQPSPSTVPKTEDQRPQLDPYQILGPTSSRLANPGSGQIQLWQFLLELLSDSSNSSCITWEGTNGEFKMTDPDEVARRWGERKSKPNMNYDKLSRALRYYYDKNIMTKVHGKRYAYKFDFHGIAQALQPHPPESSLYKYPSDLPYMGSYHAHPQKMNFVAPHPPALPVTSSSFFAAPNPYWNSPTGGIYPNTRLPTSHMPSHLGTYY
The essentials: as §1

For another assay, the target named is ELF1 (Homo sapiens, UniProt P32519 1-619). The essentials: as §1
Chain of ELF1 (P32519 whole entry): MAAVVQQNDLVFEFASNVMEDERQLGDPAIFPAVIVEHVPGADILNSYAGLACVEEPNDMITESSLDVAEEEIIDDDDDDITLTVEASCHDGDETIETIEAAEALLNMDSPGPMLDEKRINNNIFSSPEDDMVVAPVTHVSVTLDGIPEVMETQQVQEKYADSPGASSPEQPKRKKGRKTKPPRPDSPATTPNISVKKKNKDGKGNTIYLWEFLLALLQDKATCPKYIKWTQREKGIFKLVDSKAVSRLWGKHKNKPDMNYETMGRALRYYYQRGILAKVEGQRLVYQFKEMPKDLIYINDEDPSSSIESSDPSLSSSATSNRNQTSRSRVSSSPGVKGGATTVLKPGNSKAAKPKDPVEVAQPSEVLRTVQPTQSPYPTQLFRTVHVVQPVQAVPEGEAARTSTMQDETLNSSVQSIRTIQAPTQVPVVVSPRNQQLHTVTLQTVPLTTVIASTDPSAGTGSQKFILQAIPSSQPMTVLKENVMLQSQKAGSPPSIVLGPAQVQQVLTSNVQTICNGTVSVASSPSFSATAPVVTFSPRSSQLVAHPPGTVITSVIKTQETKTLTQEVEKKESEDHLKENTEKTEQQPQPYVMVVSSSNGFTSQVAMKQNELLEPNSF
The target in the next assay is T5, EHF (Homo sapiens, UniProt Q9NZC4 1-300).
T5 sequence: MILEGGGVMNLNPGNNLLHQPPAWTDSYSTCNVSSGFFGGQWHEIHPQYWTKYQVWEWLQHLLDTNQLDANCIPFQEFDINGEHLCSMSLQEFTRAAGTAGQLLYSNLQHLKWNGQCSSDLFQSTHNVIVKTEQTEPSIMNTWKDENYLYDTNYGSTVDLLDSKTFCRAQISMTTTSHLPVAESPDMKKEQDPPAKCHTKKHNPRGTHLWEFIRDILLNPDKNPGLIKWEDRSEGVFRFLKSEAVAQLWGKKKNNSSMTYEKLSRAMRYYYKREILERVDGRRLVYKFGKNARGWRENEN
In a few lines: as §1

Assay [1] addresses SPI1 (Homo sapiens, UniProt P17947 1-270). The essentials:
as §1

Another assay deals with SPIB (Homo sapiens, UniProt Q01892 1-262). The essentials:
as §1

Assay [2] concerns the target SPI1 (Homo sapiens, UniProt P17947 1-270). In a few lines:
as §1
This is another data set of the same source.

A further assay deals with T6, ELK3 (Homo sapiens, UniProt P41970 1-407).
T6 sequence: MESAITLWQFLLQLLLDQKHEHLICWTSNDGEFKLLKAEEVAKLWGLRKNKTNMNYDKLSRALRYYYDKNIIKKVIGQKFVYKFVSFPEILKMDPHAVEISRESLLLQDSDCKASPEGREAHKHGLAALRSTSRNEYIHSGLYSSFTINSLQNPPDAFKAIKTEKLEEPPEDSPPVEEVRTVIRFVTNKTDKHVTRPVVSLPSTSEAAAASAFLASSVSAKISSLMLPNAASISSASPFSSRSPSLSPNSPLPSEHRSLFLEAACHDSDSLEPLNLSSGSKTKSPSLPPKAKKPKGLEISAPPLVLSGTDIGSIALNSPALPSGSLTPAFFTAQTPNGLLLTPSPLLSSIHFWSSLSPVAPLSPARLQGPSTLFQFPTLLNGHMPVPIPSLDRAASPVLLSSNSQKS
In a few lines:
as §1

Chain of SPIB (Q01892 whole entry): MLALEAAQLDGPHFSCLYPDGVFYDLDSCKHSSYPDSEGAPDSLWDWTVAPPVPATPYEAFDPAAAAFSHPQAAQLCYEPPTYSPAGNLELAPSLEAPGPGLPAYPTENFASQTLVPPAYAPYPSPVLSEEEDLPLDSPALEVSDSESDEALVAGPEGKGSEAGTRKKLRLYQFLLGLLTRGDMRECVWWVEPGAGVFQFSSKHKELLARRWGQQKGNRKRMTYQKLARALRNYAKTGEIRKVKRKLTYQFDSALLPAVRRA

Regarding CCGCGT, the binding signal with FLI1 was 1.29 fold enrichment (6-mer frequency, TF over GST control); with ELK1, 1.11 fold enrichment (6-mer frequency, TF over GST control); with GABPA it was 1.06 fold enrichment (6-mer frequency, TF over GST control); with ERG it was 1.13 fold enrichment (6-mer frequency, TF over GST control); with ELF1 it was 1.1 fold enrichment (6-mer frequency, TF over GST control); in the assay with EHF, 1.18 fold enrichment (6-mer frequency, TF over GST control). Also, the binding signal was 1.12 fold enrichment (6-mer frequency, TF over GST control) in the assay with SPI1 [1] and 1.16 fold enrichment (6-mer frequency, TF over GST control) in the assay with SPIB.

In the case of TTGAGG, the binding signal is 1.23 fold enrichment (6-mer frequency, TF over GST control) with FLI1; 1.09 fold enrichment (6-mer frequency, TF over GST control) with ELK1; 1.16 fold enrichment (6-mer frequency, TF over GST control) with GABPA; 1.06 fold enrichment (6-mer frequency, TF over GST control) with ERG; 1.08 fold enrichment (6-mer frequency, TF over GST control) with ELF1; 1.11 fold enrichment (6-mer frequency, TF over GST control) in the assay with EHF. The binding signal with SPI1 [1] was 1.27 fold enrichment (6-mer frequency, TF over GST control).

Consider CCGGAA, for which the binding signal with FLI1 was 5.18 fold enrichment (6-mer frequency, TF over GST control); with ELK1, 6.13 fold enrichment (6-mer frequency, TF over GST control); in the assay with GABPA it was 4.9 fold enrichment (6-mer frequency, TF over GST control); in the assay with ERG it was 6.79 fold enrichment (6-mer frequency, TF over GST control); in the assay with ELF1, 5.12 fold enrichment (6-mer frequency, TF over GST control); with EHF, 5.9 fold enrichment (6-mer frequency, TF over GST control). The binding signal with SPI1 [2] was 5.33 fold enrichment (6-mer frequency, TF over GST control); in the assay with SPIB it was 5.79 fold enrichment (6-mer frequency, TF over GST control); with ELK3, 6.42 fold enrichment (6-mer frequency, TF over GST control).

As to AAAAGG, the binding signal with FLI1 was 1.1 fold enrichment (6-mer frequency, TF over GST control); with ELK1 it was 1.05 fold enrichment (6-mer frequency, TF over GST control); with GABPA it was 1.25 fold enrichment (6-mer frequency, TF over GST control); with ERG it was 1.13 fold enrichment (6-mer frequency, TF over GST control); in the assay with ELF1, 1.1 fold enrichment (6-mer frequency, TF over GST control); in the assay with EHF it was 1.1 fold enrichment (6-mer frequency, TF over GST control). For the same sequence, the binding signal in the assay with SPI1 [1] was 1.48 fold enrichment (6-mer frequency, TF over GST control); with SPIB, 1.1 fold enrichment (6-mer frequency, TF over GST control).

Turning to AGGCTC, the binding signal was 1.04 fold enrichment (6-mer frequency, TF over GST control) with FLI1; 1.03 fold enrichment (6-mer frequency, TF over GST control) with ELK1; 1.12 fold enrichment (6-mer frequency, TF over GST control) in the assay with GABPA; 1.06 fold enrichment (6-mer frequency, TF over GST control) with ERG; 1.12 fold enrichment (6-mer frequency, TF over GST control) with ELF1; 1.08 fold enrichment (6-mer frequency, TF over GST control) with EHF. In addition, the binding signal in the assay with SPI1 [1] was 1.02 fold enrichment (6-mer frequency, TF over GST control); in the assay with SPIB it was 1.03 fold enrichment (6-mer frequency, TF over GST control).

For the sequence CAACGC, the binding signal was 1.04 fold enrichment (6-mer frequency, TF over GST control) with FLI1; 1.11 fold enrichment (6-mer frequency, TF over GST control) with ELK1; 1.12 fold enrichment (6-mer frequency, TF over GST control) with GABPA; 1.04 fold enrichment (6-mer frequency, TF over GST control) with ERG; 1.11 fold enrichment (6-mer frequency, TF over GST control) with ELF1; 1.01 fold enrichment (6-mer frequency, TF over GST control) with EHF. Besides, the binding signal in the assay with SPI1 [1] was 1.1 fold enrichment (6-mer frequency, TF over GST control).

For the sequence ATTAAG, the binding signal with FLI1 was 1.04 fold enrichment (6-mer frequency, TF over GST control); with ELK1, 1.07 fold enrichment (6-mer frequency, TF over GST control); with GABPA, 1.09 fold enrichment (6-mer frequency, TF over GST control); in the assay with ERG it was 1.01 fold enrichment (6-mer frequency, TF over GST control); with ELF1 it was 1.08 fold enrichment (6-mer frequency, TF over GST control); in the assay with EHF it was 1.04 fold enrichment (6-mer frequency, TF over GST control). The binding signal in the assay with SPI1 [1] was 1.03 fold enrichment (6-mer frequency, TF over GST control); with SPIB, 1.06 fold enrichment (6-mer frequency, TF over GST control).

For the sequence GCTTAG, the binding signal is 1.14 fold enrichment (6-mer frequency, TF over GST control) with FLI1; 1.06 fold enrichment (6-mer frequency, TF over GST control) in the assay with ELK1; 1.19 fold enrichment (6-mer frequency, TF over GST control) in the assay with GABPA; 1.18 fold enrichment (6-mer frequency, TF over GST control) with ERG; 1.15 fold enrichment (6-mer frequency, TF over GST control) in the assay with ELF1; 1.11 fold enrichment (6-mer frequency, TF over GST control) with EHF. The binding signal is 1.1 fold enrichment (6-mer frequency, TF over GST control) with SPI1 [1] and 1.09 fold enrichment (6-mer frequency, TF over GST control) with SPIB.

These data come from publication PMC7862700, “An all-to-all approach to the identification of sequence-specific readers for epigenetic DNA modifications on cytosine”.
